About 2,000 (36%) of roughly 5,500 compounds were called active. About 18% were inconclusive and are not listed. Rule as the data show it: active = normalized growth mostly below about 0.91 (no sharp cut-off); inconclusive = no clear call, values can overlap the other calls; inactive = mostly above about 0.92. This is one part of the list.
Experiment: chemical genetic growth profiling, strain panel (AID 1159580);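 also: tested at 20 µM; growth read once vehicle control cultures reached saturation at 30 °C; 1 = growth at the plate median or of vehicle wells; lower values mean less growth of the strain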
Conditions: growth OD
[1] = S. cerevisiae deletion strains, locus YAL013W, strain DEP1, hits give low values
[2] = S. cerevisiae deletion strains, locus YGR229C, strain SMI1, hits give low values
[3] = S. cerevisiae deletion strains, locus YMR263W, strain SAP30, hits give low values
[4] = S. cerevisiae deletion strains, locus YMR307W, strain GAS1, hits give low values
[5] = S. cerevisiae deletion strains, locus YNL128W, strain TEP1, hits give low values
[6] = S. cerevisiae deletion strains, locus YPL241C, strain CIN2, hits give low values

Measured: normalized growth

CC(C)(C)NC[C@H](O)COc1nsnc1N1CCOCC1
inactive: [1] 1.01 | S. cerevisiae deletion strains, locus YAL040C, strain CLN3, hits give low values 1.03 | S. cerevisiae deletion strains, locus YCL061C, strain MRC1 (second series), hits give low values 1 | S. cerevisiae deletion strains, locus YDR363W, strain ESC2, hits give low values 0.989 | S. cerevisiae deletion strains, locus YER002W, strain NOP16, hits give low values 0.998 | [2] 1.03 | [3] 0.993 | [4] 0.992 | [5] 0.995 | S. cerevisiae deletion strains, locus YNL175C, strain NOP13, hits give low values 0.997 | S. cerevisiae deletion strains, locus YNL197C, strain WHI3, hits give low values 0.99 | S. cerevisiae deletion strains, locus YNL224C, strain SQS1, hits give low values 0.988 | S. cerevisiae deletion strains, locus YOR083W, strain WHI5 (second series), hits give low values 0.996 | [6] 1

CCS(=O)CCSP(=O)(OC)OC (stereo not given)
inactive: [1] 1.01 | S. cerevisiae deletion strains, locus YBR021W, strain FUR4, hits give low values 1 | S. cerevisiae deletion strains, locus YBR229C, strain ROT2, hits give low values 1.02 | S. cerevisiae deletion strains, locus YCL029C, strain bik1, hits give low values 1 | S. cerevisiae deletion strains, locus YDL035C, strain GPR1, hits give low values 1.01 | S. cerevisiae deletion strains, locus YDL074C, strain BRE1, hits give low values 0.998 | S. cerevisiae deletion strains, locus YDL101C, strain DUN1, hits give low values 1.01 | S. cerevisiae deletion strains, locus YDL134C, strain PPH21, hits give low values 1.01 | S. cerevisiae deletion strains, locus YDL185W, strain tfp1, hits give low values 1.01 | S. cerevisiae deletion strains, locus YDL192W, strain arf1, hits give low values 1 | S. cerevisiae deletion strains, locus YDR101C, strain arx1, hits give low values 1 | S. cerevisiae deletion strains, locus YDR150W, strain NUM1, hits give low values 1.01 | S. cerevisiae deletion strains, locus YDR162C, strain NBP2, hits give low values 1.03 | S. cerevisiae deletion strains, locus YDR318W, strain mcm21, hits give low values 1.01 | S. cerevisiae deletion strains, locus YDR388W, hits give low values 1.01 | S. cerevisiae deletion strains, locus YDR502C, strain sam2, hits give low values 0.995 | S. cerevisiae deletion strains, locus YEL061C, strain CIN8, hits give low values 1.02 | S. cerevisiae deletion strains, locus YER110C, hits give low values 1.01 | S. cerevisiae deletion strains, locus YER155C, strain BEM2, hits give low values 1.02 | S. cerevisiae deletion strains, locus YER167W, strain BCK2, hits give low values 1.02 | S. cerevisiae deletion strains, locus YGL078C, strain dbp3, hits give low values 1.01 | S. cerevisiae deletion strains, locus YGL086W, strain mad1, hits give low values 1 | S. cerevisiae deletion strains, locus YGL248W, strain PDE1, hits give low values 1.01 | S. cerevisiae deletion strains, locus YGR078C, strain PAC10, hits give low values 1.02 | S. cerevisiae deletion strains, locus YGR135W, strain pre9, hits give low values 1.01 | [2] 0.999 | S. cerevisiae deletion strains, locus YGR252W, strain gcn5, hits give low values 0.945 | S. cerevisiae deletion strains, locus YHR030C, strain SLT2, hits give low values 1 | S. cerevisiae deletion strains, locus YHR079C, strain IRE1 (second series), hits give low values 1.01 | S. cerevisiae deletion strains, locus YHR094C, strain hxt1, hits give low values 1.01 | S. cerevisiae deletion strains, locus YHR129C, strain ARP1, hits give low values 1.02 | S. cerevisiae deletion strains, locus YHR200W, strain rpn10, hits give low values 1 | S. cerevisiae deletion strains, locus YIL066C, strain RNR3, hits give low values 1.03 | S. cerevisiae deletion strains, locus YIL073C, strain SPO22, hits give low values 1.06 | S. cerevisiae deletion strains, locus YIL125W, strain kgd1, hits give low values 0.997 | S. cerevisiae deletion strains, locus YIR030C, strain dcg1, hits give low values 1.01 | S. cerevisiae deletion strains, locus YJL095W, strain BCK1, hits give low values 1.03 | S. cerevisiae deletion strains, locus YJL134W, strain LCB3, hits give low values 1.01 | S. cerevisiae deletion strains, locus YJL168C, strain set2, hits give low values 1 | S. cerevisiae deletion strains, locus YJL187C, strain SWE1 (second series), hits give low values 1.02 | S. cerevisiae deletion strains, locus YJR043C, strain POL32, hits give low values 1.02 | S. cerevisiae deletion strains, locus YJR075W, strain HOC1, hits give low values 0.99 | S. cerevisiae deletion strains, locus YKL009W, strain mrt4, hits give low values 0.977 | S. cerevisiae deletion strains, locus YKL068W, hits give low values 1 | S. cerevisiae deletion strains, locus YKL085W, strain MDH1 (second series), hits give low values 1.01 | S. cerevisiae deletion strains, locus YKL085W, strain MDH1, hits give low values 1.01 | S. cerevisiae deletion strains, locus YKL190W, strain CNB1, hits give low values 1.01 | S. cerevisiae deletion strains, locus YKR001C, strain vps1, hits give low values 1 | S. cerevisiae deletion strains, locus YLR039C, strain RIC1, hits give low values 1.04 | S. cerevisiae deletion strains, locus YLR058C, strain SHM2, hits give low values 1.02 | S. cerevisiae deletion strains, locus YLR102C, strain apc9, hits give low values 1 | S. cerevisiae deletion strains, locus YLR262C, strain YPT6, hits give low values 1.02 | S. cerevisiae deletion strains, locus YLR268W, strain sec22, hits give low values 0.999 | S. cerevisiae deletion strains, locus YLR330W, strain CHS5, hits give low values 1.01 | S. cerevisiae deletion strains, locus YLR342W, strain FKS1 (second series), hits give low values 1.02 | S. cerevisiae deletion strains, locus YLR371W, strain rom2, hits give low values 0.999 | S. cerevisiae deletion strains, locus YLR418C, strain cdc73, hits give low values 0.984 | S. cerevisiae deletion strains, locus YML016C, strain PPZ1, hits give low values 1.01 | S. cerevisiae deletion strains, locus YML032C, strain rad52, hits give low values 1.01 | S. cerevisiae deletion strains, locus YML124C, strain tub3, hits give low values 1.01 | S. cerevisiae deletion strains, locus YMR078C, strain ctf18, hits give low values 1.01 | S. cerevisiae deletion strains, locus YMR223W, strain ubp8, hits give low values 1 | [3] 1.02 | [4] 1 | S. cerevisiae deletion strains, locus YNL067W, strain RPL9B, hits give low values 1.01 | [5] 1.02 | S. cerevisiae deletion strains, locus YNL153C, strain GIM3, hits give low values 1.01 | S. cerevisiae deletion strains, locus YNL233W, strain BNI4, hits give low values 1.01 | S. cerevisiae deletion strains, locus YNL250W, strain rad50, hits give low values 1.01 | S. cerevisiae deletion strains, locus YNL271C, strain bni1, hits give low values 1 | S. cerevisiae deletion strains, locus YNL298W, strain CLA4, hits give low values 1.01 | S. cerevisiae deletion strains, locus YNL307C, strain MCK1, hits give low values 1.01 | S. cerevisiae deletion strains, locus YNL322C, strain KRE1, hits give low values 1.01 | S. cerevisiae deletion strains, locus YNR052C, strain pop2, hits give low values 1 | S. cerevisiae deletion strains, locus YOL006C, strain TOP1, hits give low values 1.01 | S. cerevisiae deletion strains, locus YOL012C, strain htz1 0.877 | S. cerevisiae deletion strains, locus YOL147C, strain pex11, hits give low values 1 | S. cerevisiae deletion strains, locus YOR061W, strain CKA2, hits give low values 1.01 | S. cerevisiae deletion strains, locus YOR069W, strain VPS5, hits give low values 1 | S. cerevisiae deletion strains, locus YOR136W, strain idh2, hits give low values 1 | S. cerevisiae deletion strains, locus YOR144C, strain elg1, hits give low values 1.01 | S. cerevisiae deletion strains, locus YOR184W, strain ser1, hits give low values 1 | S. cerevisiae deletion strains, locus YOR316C, strain cot1, hits give low values 1 | S. cerevisiae deletion strains, locus YPL055C, strain LGE1, hits give low values 1.01 | [6] 1.01 | S. cerevisiae deletion strains, locus YPR119W, strain clb2, hits give low values 1.01 | S. cerevisiae deletion strains, locus YPR141C, strain kar3, hits give low values 0.997 | S. cerevisiae deletion strains, locus YPR163C, strain tif3, hits give low values 1.01 | S. cerevisiae deletion strains, locus YPR167C, strain met16, hits give low values 0.998 | S. cerevisiae deletion strains, strain wtn01, hits give low values 0.996 | S. cerevisiae strains, strain wild type, hits give low values 1.01
